# According to ChEMBL document CHEMBL1961873, “Compounds: GSK PKIS; Assays: Nanosyn kinase panel” (2012):
# How the values were obtained:
# [1] = biological target: Sphingosine kinase 1 (Homo sapiens) (UniProt Q9NYA1); settings: at 1 µM;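 further: mean SPHK1 inhibition value reported from the GSK PKIS kinase panel screen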
# [2] = biological target: T1, Sphingosine kinase 2 (Homo sapiens) (UniProt Q9NRA0); settings: at 0.1 µM
# T1 sequence (whole entry): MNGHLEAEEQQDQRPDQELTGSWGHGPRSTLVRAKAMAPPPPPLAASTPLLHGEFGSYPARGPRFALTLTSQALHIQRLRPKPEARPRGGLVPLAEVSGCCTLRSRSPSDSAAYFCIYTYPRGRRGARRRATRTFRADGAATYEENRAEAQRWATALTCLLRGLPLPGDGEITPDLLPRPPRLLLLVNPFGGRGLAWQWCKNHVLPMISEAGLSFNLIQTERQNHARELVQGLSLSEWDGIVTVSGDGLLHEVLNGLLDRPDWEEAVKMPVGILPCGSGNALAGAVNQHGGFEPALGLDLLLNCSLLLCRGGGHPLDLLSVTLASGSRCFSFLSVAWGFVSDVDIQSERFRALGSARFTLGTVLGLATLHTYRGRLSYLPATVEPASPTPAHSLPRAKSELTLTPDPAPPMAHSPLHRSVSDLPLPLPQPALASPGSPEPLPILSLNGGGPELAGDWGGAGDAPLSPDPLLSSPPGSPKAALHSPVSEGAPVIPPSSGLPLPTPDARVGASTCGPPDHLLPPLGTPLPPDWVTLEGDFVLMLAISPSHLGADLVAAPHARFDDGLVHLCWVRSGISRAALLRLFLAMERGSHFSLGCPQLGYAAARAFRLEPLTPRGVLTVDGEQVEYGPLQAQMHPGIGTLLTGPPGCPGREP
# [3] = biological target: T1, Sphingosine kinase 2 (Homo sapiens); settings: at 1 µM
# [4] = biological target: Casein kinase II subunit alpha (Homo sapiens) (UniProt P68400); settings: at 0.1 µM
# Chain of Casein kinase II subunit alpha (Homo sapiens) (P68400 whole entry, looked up): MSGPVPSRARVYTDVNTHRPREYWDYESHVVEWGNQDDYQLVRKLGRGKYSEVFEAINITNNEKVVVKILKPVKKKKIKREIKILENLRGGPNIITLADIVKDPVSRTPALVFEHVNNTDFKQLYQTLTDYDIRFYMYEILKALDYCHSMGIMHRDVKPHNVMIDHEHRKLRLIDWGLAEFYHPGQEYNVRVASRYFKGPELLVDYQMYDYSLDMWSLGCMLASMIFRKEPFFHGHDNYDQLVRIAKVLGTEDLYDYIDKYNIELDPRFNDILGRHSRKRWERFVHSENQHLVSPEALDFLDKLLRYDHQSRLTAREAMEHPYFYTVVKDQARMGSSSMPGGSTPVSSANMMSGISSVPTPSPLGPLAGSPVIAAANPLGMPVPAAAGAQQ
# [5] = biological target: Casein kinase II subunit alpha (Homo sapiens) (UniProt P68400); settings: at 1 µM
# [6] = biological target: T2, Inhibitor of nuclear factor kappa-B kinase subunit alpha (Homo sapiens) (UniProt O15111); settings: at 0.1 µM;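 further: mean percent inhibition from GSK PKIS profiling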
# T2 sequence (whole entry): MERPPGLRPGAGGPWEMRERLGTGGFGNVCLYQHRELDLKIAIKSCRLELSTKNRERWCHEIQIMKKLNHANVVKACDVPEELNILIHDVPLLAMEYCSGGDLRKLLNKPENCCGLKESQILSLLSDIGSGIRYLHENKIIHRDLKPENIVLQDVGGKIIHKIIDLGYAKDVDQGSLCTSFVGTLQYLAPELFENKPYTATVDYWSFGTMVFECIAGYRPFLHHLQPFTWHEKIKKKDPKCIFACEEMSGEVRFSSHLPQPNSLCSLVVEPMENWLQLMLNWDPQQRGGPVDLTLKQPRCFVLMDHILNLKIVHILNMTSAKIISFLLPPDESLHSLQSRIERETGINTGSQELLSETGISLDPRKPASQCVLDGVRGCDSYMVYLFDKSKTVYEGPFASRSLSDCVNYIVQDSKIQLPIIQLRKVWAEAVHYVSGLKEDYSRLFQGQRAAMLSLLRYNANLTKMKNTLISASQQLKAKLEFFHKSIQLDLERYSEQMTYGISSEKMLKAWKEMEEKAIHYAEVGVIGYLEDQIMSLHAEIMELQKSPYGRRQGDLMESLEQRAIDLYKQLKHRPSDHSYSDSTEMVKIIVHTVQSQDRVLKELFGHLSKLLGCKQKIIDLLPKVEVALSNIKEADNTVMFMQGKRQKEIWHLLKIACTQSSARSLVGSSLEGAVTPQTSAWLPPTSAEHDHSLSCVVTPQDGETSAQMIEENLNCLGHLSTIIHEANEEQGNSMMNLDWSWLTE
# [7] = biological target: T3, Inhibitor of nuclear factor kappa-B kinase subunit beta (Homo sapiens) (UniProt O14920); settings: at 0.1 µM
# T3 sequence (whole entry): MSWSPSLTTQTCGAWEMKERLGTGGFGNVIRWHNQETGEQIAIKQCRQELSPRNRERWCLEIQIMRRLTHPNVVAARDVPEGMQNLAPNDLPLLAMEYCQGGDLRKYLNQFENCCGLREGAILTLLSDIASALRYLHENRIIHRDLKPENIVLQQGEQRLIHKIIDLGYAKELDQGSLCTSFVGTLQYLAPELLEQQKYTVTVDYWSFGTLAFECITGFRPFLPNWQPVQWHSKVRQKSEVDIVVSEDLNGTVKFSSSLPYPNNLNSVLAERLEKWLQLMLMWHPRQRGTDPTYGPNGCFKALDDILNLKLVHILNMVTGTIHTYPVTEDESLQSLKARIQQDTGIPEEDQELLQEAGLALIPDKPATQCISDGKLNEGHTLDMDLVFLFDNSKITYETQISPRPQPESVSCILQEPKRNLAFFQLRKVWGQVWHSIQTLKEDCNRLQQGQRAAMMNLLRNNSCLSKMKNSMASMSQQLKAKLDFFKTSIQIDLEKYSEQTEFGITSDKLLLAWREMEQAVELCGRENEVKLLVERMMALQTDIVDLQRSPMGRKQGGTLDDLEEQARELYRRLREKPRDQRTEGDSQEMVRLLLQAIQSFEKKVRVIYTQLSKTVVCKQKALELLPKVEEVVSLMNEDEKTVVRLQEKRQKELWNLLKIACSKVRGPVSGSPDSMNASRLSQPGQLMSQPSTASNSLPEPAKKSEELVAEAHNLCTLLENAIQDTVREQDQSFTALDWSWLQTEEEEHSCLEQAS
# [8] = biological target: T3, Inhibitor of nuclear factor kappa-B kinase subunit beta (Homo sapiens); settings: at 1 µM
# [9] = biological target: T4, Inhibitor of nuclear factor kappa-B kinase subunit epsilon (Homo sapiens) (UniProt Q14164); settings: at 0.1 µM
# T4 sequence (whole entry): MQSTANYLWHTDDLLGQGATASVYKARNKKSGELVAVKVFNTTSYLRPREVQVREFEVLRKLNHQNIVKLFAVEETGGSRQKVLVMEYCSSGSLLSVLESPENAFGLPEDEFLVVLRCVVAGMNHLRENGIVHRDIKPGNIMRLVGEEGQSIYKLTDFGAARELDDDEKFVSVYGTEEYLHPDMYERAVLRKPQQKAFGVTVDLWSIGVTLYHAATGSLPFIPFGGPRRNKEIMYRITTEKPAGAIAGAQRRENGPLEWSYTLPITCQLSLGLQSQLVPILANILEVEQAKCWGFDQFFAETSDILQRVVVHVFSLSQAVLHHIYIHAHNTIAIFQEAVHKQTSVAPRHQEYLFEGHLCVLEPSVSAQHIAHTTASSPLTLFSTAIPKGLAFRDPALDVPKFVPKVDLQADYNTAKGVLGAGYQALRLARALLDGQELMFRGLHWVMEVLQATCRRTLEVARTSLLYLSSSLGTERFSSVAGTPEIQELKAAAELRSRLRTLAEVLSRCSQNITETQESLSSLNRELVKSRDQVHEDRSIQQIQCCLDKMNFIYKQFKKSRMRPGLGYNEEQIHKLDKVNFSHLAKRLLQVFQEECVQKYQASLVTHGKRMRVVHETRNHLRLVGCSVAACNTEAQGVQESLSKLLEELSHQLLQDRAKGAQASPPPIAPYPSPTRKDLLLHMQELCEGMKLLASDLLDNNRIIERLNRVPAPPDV
# [10] = biological target: T4, Inhibitor of nuclear factor kappa-B kinase subunit epsilon (Homo sapiens); settings: at 1 µM
# [11] = biological target: T5, Serine/threonine-protein kinase Nek1 (Homo sapiens) (UniProt Q96PY6); settings: at 0.1 µM
# T5 sequence (whole entry): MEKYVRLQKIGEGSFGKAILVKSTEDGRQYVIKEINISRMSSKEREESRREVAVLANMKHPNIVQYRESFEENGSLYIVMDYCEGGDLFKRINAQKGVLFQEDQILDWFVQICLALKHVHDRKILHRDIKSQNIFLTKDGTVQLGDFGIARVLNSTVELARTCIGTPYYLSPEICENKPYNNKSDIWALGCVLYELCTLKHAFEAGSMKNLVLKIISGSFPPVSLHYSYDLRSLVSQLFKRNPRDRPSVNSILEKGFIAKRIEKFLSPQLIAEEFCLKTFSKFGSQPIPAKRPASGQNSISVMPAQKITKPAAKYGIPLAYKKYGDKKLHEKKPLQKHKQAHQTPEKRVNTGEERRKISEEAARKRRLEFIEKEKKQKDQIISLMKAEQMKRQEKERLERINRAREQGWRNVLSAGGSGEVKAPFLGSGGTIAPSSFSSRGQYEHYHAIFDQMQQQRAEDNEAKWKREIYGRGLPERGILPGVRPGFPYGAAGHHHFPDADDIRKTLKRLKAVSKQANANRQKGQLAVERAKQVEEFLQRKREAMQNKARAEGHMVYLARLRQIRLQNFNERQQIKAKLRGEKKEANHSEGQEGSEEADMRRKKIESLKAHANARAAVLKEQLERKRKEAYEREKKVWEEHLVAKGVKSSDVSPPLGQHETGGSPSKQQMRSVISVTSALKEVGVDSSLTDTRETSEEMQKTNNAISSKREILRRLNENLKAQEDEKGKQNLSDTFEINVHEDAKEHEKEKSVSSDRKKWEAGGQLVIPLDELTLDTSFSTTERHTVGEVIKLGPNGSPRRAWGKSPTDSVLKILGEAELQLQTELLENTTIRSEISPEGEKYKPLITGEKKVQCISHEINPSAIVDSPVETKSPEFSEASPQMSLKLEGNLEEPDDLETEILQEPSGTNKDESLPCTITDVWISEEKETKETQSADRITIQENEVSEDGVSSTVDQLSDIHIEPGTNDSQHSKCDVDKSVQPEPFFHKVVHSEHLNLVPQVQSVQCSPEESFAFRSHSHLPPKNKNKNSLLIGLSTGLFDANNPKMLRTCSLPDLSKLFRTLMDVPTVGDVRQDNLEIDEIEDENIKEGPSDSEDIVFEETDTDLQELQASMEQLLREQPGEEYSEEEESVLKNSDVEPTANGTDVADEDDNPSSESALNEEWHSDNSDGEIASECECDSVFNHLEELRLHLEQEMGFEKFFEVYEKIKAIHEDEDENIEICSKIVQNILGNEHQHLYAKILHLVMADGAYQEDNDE
# [12] = biological target: T5, Serine/threonine-protein kinase Nek1 (Homo sapiens); settings: at 1 µM
# [13] = biological target: T6, Serine/threonine-protein kinase Nek2 (Homo sapiens) (UniProt P51955); settings: at 0.1 µM
# T6 sequence (whole entry): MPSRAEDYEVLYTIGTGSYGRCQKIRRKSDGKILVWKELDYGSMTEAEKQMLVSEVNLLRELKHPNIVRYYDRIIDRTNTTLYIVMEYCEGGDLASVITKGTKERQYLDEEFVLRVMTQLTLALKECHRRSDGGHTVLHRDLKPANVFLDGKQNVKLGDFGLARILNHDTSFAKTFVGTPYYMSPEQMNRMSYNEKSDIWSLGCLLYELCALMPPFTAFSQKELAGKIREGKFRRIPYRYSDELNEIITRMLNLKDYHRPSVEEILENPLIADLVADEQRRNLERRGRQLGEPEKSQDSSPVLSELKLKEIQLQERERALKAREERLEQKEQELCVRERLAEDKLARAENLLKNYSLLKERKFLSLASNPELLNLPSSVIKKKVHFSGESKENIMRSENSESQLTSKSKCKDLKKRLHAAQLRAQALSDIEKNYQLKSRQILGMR
# [14] = biological target: T6, Serine/threonine-protein kinase Nek2 (Homo sapiens); settings: at 1 µM
# [15] = biological target: Serine/threonine-protein kinase Nek6 (Homo sapiens) (UniProt Q9HC98); settings: at 0.1 µM
# Chain of Serine/threonine-protein kinase Nek6 (Homo sapiens) (Q9HC98 whole entry): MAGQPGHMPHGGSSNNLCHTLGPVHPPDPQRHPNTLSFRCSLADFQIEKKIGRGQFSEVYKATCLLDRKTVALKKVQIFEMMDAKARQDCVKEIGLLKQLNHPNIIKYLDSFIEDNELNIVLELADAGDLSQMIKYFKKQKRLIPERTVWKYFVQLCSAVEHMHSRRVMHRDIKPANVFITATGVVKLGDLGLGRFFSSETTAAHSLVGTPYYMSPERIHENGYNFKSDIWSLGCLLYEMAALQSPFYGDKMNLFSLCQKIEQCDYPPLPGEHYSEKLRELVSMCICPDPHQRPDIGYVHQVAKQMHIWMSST
# [16] = biological target: Serine/threonine-protein kinase Nek6 (Homo sapiens) (UniProt Q9HC98); settings: at 1 µM
# [17] = biological target: Serine/threonine-protein kinase Nek7 (Homo sapiens) (UniProt Q8TDX7); settings: at 0.1 µM
# Chain of Serine/threonine-protein kinase Nek7 (Homo sapiens) (Q8TDX7 whole entry, looked up): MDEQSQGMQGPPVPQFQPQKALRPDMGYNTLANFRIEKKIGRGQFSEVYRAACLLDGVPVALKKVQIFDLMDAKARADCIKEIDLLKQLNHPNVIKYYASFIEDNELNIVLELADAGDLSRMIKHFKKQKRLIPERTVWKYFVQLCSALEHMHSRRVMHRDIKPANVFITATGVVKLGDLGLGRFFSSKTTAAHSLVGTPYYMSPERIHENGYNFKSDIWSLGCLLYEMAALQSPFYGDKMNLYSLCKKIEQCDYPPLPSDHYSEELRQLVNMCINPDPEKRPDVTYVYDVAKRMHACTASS
# [18] = biological target: Serine/threonine-protein kinase Nek7 (Homo sapiens) (UniProt Q8TDX7); settings: at 1 µM
# [19] = biological target: T7, Serine/threonine-protein kinase Nek9 (Homo sapiens) (UniProt Q8TD19); settings: at 0.1 µM;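 further: reported value is the mean percent inhibition of NEK9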
# T7 sequence (whole entry): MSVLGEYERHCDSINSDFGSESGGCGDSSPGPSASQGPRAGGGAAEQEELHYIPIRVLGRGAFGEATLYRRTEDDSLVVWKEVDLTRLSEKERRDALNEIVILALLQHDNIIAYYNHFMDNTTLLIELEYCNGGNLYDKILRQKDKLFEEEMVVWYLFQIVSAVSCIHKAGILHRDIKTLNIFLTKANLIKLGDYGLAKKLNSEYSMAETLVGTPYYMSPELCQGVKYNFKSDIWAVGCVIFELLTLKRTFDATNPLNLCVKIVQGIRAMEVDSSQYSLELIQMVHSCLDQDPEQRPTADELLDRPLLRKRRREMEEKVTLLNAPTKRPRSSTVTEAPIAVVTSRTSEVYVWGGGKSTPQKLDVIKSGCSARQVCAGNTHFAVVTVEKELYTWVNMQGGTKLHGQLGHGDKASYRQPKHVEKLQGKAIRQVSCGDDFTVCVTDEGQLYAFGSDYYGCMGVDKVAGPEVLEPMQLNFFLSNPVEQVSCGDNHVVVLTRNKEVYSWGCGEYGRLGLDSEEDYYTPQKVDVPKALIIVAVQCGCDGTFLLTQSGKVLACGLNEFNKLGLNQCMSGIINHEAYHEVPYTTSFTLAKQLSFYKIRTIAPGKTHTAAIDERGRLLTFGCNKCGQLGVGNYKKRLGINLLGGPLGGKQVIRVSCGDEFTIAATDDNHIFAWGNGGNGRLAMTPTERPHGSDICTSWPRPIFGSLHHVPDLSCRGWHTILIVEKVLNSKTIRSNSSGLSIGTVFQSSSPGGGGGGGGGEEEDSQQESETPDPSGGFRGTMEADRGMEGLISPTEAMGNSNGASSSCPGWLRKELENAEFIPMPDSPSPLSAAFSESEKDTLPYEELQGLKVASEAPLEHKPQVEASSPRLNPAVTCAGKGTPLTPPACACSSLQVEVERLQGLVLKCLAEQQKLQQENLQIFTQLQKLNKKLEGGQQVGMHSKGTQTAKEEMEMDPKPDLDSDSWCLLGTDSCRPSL
# Chain of Sphingosine kinase 1 (Homo sapiens) (Q9NYA1 whole entry): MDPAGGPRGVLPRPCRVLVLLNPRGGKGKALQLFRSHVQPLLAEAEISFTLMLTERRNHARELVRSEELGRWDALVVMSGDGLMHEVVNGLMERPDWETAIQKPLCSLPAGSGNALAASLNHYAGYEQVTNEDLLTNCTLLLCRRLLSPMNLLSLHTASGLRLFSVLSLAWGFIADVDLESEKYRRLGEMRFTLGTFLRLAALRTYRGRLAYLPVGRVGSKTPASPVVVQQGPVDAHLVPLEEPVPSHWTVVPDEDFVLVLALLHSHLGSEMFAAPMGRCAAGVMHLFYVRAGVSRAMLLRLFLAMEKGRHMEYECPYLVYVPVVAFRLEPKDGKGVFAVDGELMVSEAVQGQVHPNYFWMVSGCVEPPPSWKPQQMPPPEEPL
smiles,measurement,setting,value
CCn1c(-c2nonc2N)nc2ccncc21,inhibition,[1],-0.31%
same,inhibition,[2],-1.06%
same,inhibition,[3],0.26%
same,inhibition,[4],-4.19%
same,inhibition,[5],-5.18%
same,inhibition,[6],-7.12%
same,inhibition,[7],5.3%
same,inhibition,[8],3.24%
same,inhibition,[9],3.33%
same,inhibition,[10],0.86%
same,inhibition,[11],1.01%
same,inhibition,[12],0.07%
same,inhibition,[13],2.29%
same,inhibition,[14],1.09%
same,inhibition,[15],2.53%
same,inhibition,[16],-2.93%
same,inhibition,[17],3.2%
same,inhibition,[18],2.01%
same,inhibition,[19],0.35%
